Screening results deposited in PubChem BioAssay by National Center for Advancing Translational Sciences (NCATS).
ALDH1A1 inh-1 – inhibitors of human aldehyde dehydrogenase 1A1 | Purified ALDH1A1, NADH fluorescence, propionaldehyde substrate | actives 7.3% (n = 220,000) | Potency, µM (doses to about 75.3 µM), for inactives: at the highest dose activity, negative = inhibition, usual class: inhibitors;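 further: potency means the concentration at half of the fitted maximal effect; plate controls were no enzyme wells and a reference inhibitor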
Target sequence (P00352 whole entry, looked up): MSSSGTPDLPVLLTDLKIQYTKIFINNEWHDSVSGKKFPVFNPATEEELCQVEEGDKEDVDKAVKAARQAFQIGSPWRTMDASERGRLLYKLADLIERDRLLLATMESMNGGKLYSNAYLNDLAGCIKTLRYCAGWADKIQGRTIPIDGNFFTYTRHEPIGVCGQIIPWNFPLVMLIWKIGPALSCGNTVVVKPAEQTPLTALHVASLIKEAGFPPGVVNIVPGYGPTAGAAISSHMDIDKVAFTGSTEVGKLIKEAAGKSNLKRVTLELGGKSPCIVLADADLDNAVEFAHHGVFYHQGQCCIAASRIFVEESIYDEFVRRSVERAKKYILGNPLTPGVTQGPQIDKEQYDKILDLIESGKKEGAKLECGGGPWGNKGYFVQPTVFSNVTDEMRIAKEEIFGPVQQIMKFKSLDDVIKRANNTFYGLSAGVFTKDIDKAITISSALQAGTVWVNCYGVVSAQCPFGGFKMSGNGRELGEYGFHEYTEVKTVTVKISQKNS
LMNA splice mod – LMNA splicing modulation; HeLa LMNA splicing GFP/RFP minigene ratio, 48 h; Potency, µM (series often up to 46.1 µM), for the others: at the top dose ratio change, negative = inhibition, usual class: inhibitors; actives 0.01% (n = 200,000); active means well fitted inhibition curve with a large enough effect in the signal ratio, with a control signal flat, not every such curve was filed as active; inconclusive means small, poorly fitted or top-dose-only effect, or effect the other way, or a change in a side signal; the % refers to the signal ratio; further: potency means the concentration at half of the fitted maximal effect; on the % scale 0 is the no-effect control and ±100 the full control effect
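S3 HeLa cells stably expressing lamin A-EGFP splicing minigene plus DsRed2, 600 cells/well, 48 h compound exposure at 37C. Laser-scanning cytometry; analysed as GFP (500-530 nm)/RFP (575-640 nm) total intensity ratio; 0.5% DMSO vehicle.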
HPGD block – blocks human HPGD enzyme activity | AID 894 | Potency, µM, inactives show at the highest dose activity change, negative = inhibition, actives largely listed as inhibitors | actives 4.3% (n = 150,000) | purified HPGD, NADH fluorescence kinetic, PGE2 substrate | P15428; further: potency means the concentration at half of the fitted maximal effect; on the % scale 0 is the no-effect control and ±100 the full control effect
Target sequence (P15428 whole entry, looked up): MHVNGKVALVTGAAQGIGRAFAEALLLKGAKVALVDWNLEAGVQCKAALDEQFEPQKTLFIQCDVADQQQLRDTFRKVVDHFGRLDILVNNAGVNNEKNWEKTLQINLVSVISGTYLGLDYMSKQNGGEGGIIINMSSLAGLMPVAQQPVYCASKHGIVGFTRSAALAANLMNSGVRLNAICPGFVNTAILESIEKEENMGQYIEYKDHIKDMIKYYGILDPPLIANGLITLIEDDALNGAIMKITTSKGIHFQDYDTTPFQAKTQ
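20 nM HPGD preincubated 15 min at room temperature with compound in 50 mM Tris-HCl pH 8, 0.01% Tween 20. Started with 1 mM NAD+ and 30 uM prostaglandin E2; NADH fluorescence (360/450 nm) read 5 times over 30-s intervals, last minus first.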
KinaseGlo FLuc – counter-screen: inhibitors of Kinase-Glo firefly luciferase; Kinase-Glo luciferase, ATP luminescence, 8 min; AID 1379; actives 0.28% (n = 200,000); Q27757; Potency, µM (titrated, usually from 38.3 µM), without a hit: at the highest dose activity change, negative = inhibition, actives largely listed as inhibitors; active means well fitted curve in the direction sought with a large enough effect; inconclusive means small, poorly fitted or top-dose-only effect, or another doubt; inactive means no such curve, though single readings can be large; an effect the other way counts as inactive or inconclusive; further: potency means the concentration at half of the fitted maximal effect; on the % scale 0 is the no-effect control and ±100 the full control effect; nearly all actives have a fitted effect of over 60% in size
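Compounds were added to a substrate mix at pH 7.2 (50 mM imidazole, 10 uM ATP, within the enzyme's linear range), followed by Kinase-Glo detection reagent; luminescence was measured after 8 minutes at ambient temperature.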
IMPase Li cell – IMPase inhibition in cells with lithium potentiation; CHO-M1 cells, IP1 TR-FRET (IP-One), carbachol + lithium; Potency, µM (titrated, usually from 59.4 µM), for the others: top-dose activity, negative = IMPase inhibition, hits mostly inhibitors; actives 0.35% (n = 210,000); AID 1457; active means well fitted curve in the direction sought with a large enough effect; inconclusive means small, poorly fitted or top-dose-only effect, or another doubt; inactive means no such curve, though single readings can be large; an effect the other way counts as inactive or inconclusive;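 further: IP1 builds up when IMPase is blocked and the TR-FRET signal falls; potency means the concentration at half of the fitted maximal effect; plate controls were basal vehicle for no effect and high inhibitor control for full effect; nearly all actives have a fitted effect of over 50% in size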
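Readout is a homogeneous TR-FRET IP1 immunoassay (Ex 320, Em 665 and 620), where raised cytosolic IP1 lowers signal. Cells were CHO-M1 treated 30 min at 37C with test compounds plus a little lithium; AC50 values came from Hill-equation fitting.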
HPGD inh cf – human HPGD enzyme inhibition, confirmation; recombinant HPGD, NADH fluorescence, PGE2 substrate; Potency, µM (highest dose often 57.1 µM), for the others: top-dose activity change, negative = inhibition, actives largely listed as inhibitors; shares compounds with HPGD block; actives 90% (n = 90); calls by dose curve
ALDH1A1 inh-2 – Inhibits human ALDH1A1, confirmation and counter-screen. shares compounds with ALDH1A1 inh-1. purified ALDH1A1, NADH fluorescence, propionaldehyde/NAD+. Potency, µM (doses to about 57.1 µM), inactives show at the top dose activity change, negative = inhibition, actives largely listed as inhibitors. actives 90% (n = 90). AID 493210; calls by dose curve
Numbers without * were called inactive; [ ] = remark or other dose. Only some compounds are listed: those with a hit (about 9% of all), similar ones and a draw of the others. Unless noted, the call rests on the fitted dose curve; in most records, active means well fitted inhibition curve with a large enough effect (not every such curve was filed as active); inconclusive means small, poorly fitted or top-dose-only effect, or another doubt; inactive means no such curve, though single readings can be large or run the other way.

For Cc1ccc(CN(c2ccc(C(=O)N3CCc4ccccc4C3)cc2)S(C)(=O)=O)cc1 the results were ALDH1A1 inh-1 12%, LMNA splice mod inconclusive, HPGD block inconclusive, KinaseGlo FLuc 1%, IMPase Li cell 28%[38.3 µM] and HPGD inh cf 11µM*.
For CCN(CC)C(=O)CN1C(=O)C(=O)c2ccccc21 the results were ALDH1A1 inh-1 0.02µM*, LMNA splice mod 14%[46 µM], KinaseGlo FLuc 0%, IMPase Li cell 9% and ALDH1A1 inh-2 0.089µM*.
Screening CCc1ccc(NC(=O)C(CC)Sc2nc3cc4c(cc3c(=O)n2Cc2ccco2)OCO4)cc1 (stereo not drawn) returned ALDH1A1 inh-1 0.4µM*, LMNA splice mod 20%, HPGD block -8%, KinaseGlo FLuc -2%, IMPase Li cell 19%[38.3 µM] and ALDH1A1 inh-2 0.22µM*.
`O=C(CN(Cc1ccccc1)C(=O)c1cc2c(s1)CCC2)NCc1cccs1` gave ALDH1A1 inh-1 0.45µM*, LMNA splice mod 1%, HPGD block -1%, KinaseGlo FLuc -2%, IMPase Li cell -1%[38.3 µM] and ALDH1A1 inh-2 0.071µM*.
For COc1ccc(C(=O)c2ccccc2O)c(O)c1 the results were ALDH1A1 inh-1 -6%, LMNA splice mod inconclusive, HPGD block 0.5µM*, KinaseGlo FLuc -4%, IMPase Li cell 28% and HPGD inh cf 1µM*.
`CCC(Sc1nc2cc(OC)c(OC)cc2c(=O)n1Cc1ccco1)C(=O)NCCOC` (stereo not drawn) gave ALDH1A1 inh-1 0.79µM*, LMNA splice mod -4%, HPGD block -12%, KinaseGlo FLuc 1%, IMPase Li cell 4%[38.3 µM] and ALDH1A1 inh-2 0.25µM*.
`CCNC(=O)c1ccc(CSc2ccc(Cl)cc2)cc1` gave ALDH1A1 inh-1 1%, LMNA splice mod inconclusive, HPGD block -24%, KinaseGlo FLuc -7%, IMPase Li cell -1% and HPGD inh cf inconclusive.
`COc1ncc2nc(-c3ccccc3)c(=O)n(C3CC3)c2n1` gave ALDH1A1 inh-1 inconclusive, LMNA splice mod -5% and IMPase Li cell -4%.
Screening Cn1c(SCC(=O)Nc2ccc3c(c2)OCCO3)nnc1-c1ccco1 returned ALDH1A1 inh-1 0.032µM*, LMNA splice mod -6% and ALDH1A1 inh-2 25µM*.
Screening O=C1O/C(=C/Br)CCC1c1cccc2ccccc12 (stereo not drawn) returned ALDH1A1 inh-1 0.5µM*, LMNA splice mod inconclusive, HPGD block 20µM*, KinaseGlo FLuc -2%, IMPase Li cell 11% and ALDH1A1 inh-2 0.63µM*.
O=C(CN1C(=O)C(=O)c2ccccc21)NCCc1ccccc1 was read as ALDH1A1 inh-1 0.089µM*, KinaseGlo FLuc -1%, IMPase Li cell -4% and ALDH1A1 inh-2 0.063µM*.
Cn1c(C(C)(O)C(O)c2ccccc2)nc2ccccc21 (stereo not drawn) was read as ALDH1A1 inh-1 0%, LMNA splice mod 0%, HPGD block -19%, KinaseGlo FLuc 5% and IMPase Li cell 1%.
`O=C(CC(Nc1ccccc1Cl)C(=O)O)c1ccccc1` (stereo not drawn) gave ALDH1A1 inh-1 0.13µM*, KinaseGlo FLuc -2%, IMPase Li cell 2% and ALDH1A1 inh-2 -24%.
CC1(C)CC[C@]2(C)CC[C@@]3(C)C(=CCC4[C@@]5(C)CCC(O)C(C)(C)C5CC[C@@]43C)C2C1 (stereo partly drawn) was read as ALDH1A1 inh-1 4%, HPGD block -6%, KinaseGlo FLuc 0% and IMPase Li cell -7%.
Cc1ccc2nc(NS(C)(=O)=O)sc2c1 was read as ALDH1A1 inh-1 -2%, LMNA splice mod inconclusive, KinaseGlo FLuc 2% and IMPase Li cell 3%.
Screening COc1ccccc1/C=C/C=N/n1c(-c2ccc(C)cc2)n[nH]c1=S returned ALDH1A1 inh-1 32µM*, LMNA splice mod inconclusive, HPGD block 1.4µM*, KinaseGlo FLuc -2%, IMPase Li cell -1% and HPGD inh cf 1.6µM*.
`Cc1ccc(-c2n[nH]c(=S)n2/N=C/C=C\c2ccccc2[N+](=O)[O-])cc1` gave ALDH1A1 inh-1 1%, LMNA splice mod 5%, HPGD block 0.89µM*, KinaseGlo FLuc -4%, IMPase Li cell 28%[38.3 µM] and HPGD inh cf 0.5µM*.
For COC(=O)[C@]1(C)CCC[C@]2(C)c3ccc(C(C)C)cc3C(=O)CC12 (stereo partly drawn) the results were ALDH1A1 inh-1 inconclusive, LMNA splice mod 5%, HPGD block -18%, KinaseGlo FLuc -2% and IMPase Li cell 1%.
Screening O=C(C1=C[C@@H](C2CC2)C[C@@H](OCCCCO)O1)N1CCN(Cc2ccccc2)CC1 returned ALDH1A1 inh-1 inconclusive and IMPase Li cell -2%.
Screening CCOc1ccc(NC(=O)CN2CCN(CC(=O)c3ccc(OCC)cc3)CC2)cc1 returned ALDH1A1 inh-1 1.4µM*, LMNA splice mod 10%, HPGD block -20%, KinaseGlo FLuc -1%, IMPase Li cell 27%[38.3 µM] and ALDH1A1 inh-2 4.5µM*.
`CC(C)c1nc(N(C)S(C)(=O)=O)nc(-c2ccc(F)cc2)c1/C=C/C(O)CC(O)CC(=O)O` (stereo not drawn) gave ALDH1A1 inh-1 0.22µM*, LMNA splice mod inconclusive, HPGD block -5%, KinaseGlo FLuc -2%, IMPase Li cell 7% and ALDH1A1 inh-2 0.13µM*.
COC(=O)[C@@H](N)Cc1ccc(O)c(O)c1 was read as ALDH1A1 inh-1 7%, LMNA splice mod inconclusive, HPGD block -13%, KinaseGlo FLuc -8% and IMPase Li cell 6%.
`COc1ccc(C(CC(=O)Nc2cc(OC)cc(OC)c2)n2cccc2)cc1` (stereo not drawn) gave ALDH1A1 inh-1 3%, LMNA splice mod -15%, HPGD block -10%, KinaseGlo FLuc -2% and IMPase Li cell 10%.
For Cc1c(Cl)cccc1NC(CC(=O)c1ccccc1)C(=O)O (stereo not drawn) the results were ALDH1A1 inh-1 0.32µM*, LMNA splice mod inconclusive, HPGD block -16%, KinaseGlo FLuc 0%, IMPase Li cell -4% and ALDH1A1 inh-2 -21%.
